Results from PubChem BioAssay (Tox21).
A number with no mark means an inactive call. Inconclusive results are not listed. Where a call stands in place of a potency, no number is given. The source made the active and inactive calls. Unless noted, the call rests on the fitted dose curve.

Legend:
[1] = Nuclear factor erythroid 2-related factor 2/antioxidant responsive element (Nrf2/ARE) small molecule agonists: qHTS cell viability counter screen in human keratinocytes (AID 1919968; active means well fitted curve in the direction sought with a large enough effect in the repeat runs; an effect the other way counts as inactive or inconclusive; further: nearly all actives have a fitted effect of over 55% in size)
Method in brief: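 Seed 1,500 KeratinoSens cells per well, then incubate 5 h at 37 C/5% CO2. Add compounds in DMSO and incubate 23 h. Add CellTiter-Fluor, wait 1 h and read fluorescence.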

[2] = Nuclear factor erythroid 2-related factor 2/antioxidant responsive element (Nrf2/ARE) small molecule agonists: luciferase reporter gene qHTS assay in human keratinocytes (AID 1919969); further: nearly all actives have a fitted effect of over 35% in size; further: potency means the concentration at half of the fitted maximal effect
[3] = biological target: Gonadotropin-releasing hormone receptor (Homo sapiens) (UniProt P30968); test: Human gonadotropin-releasing hormone receptor (GnRHR) small molecule agonists, calcium flux assay in GnRHR-HEK293 cells (AID 1920063); further: nearly all actives have a fitted effect of over 35% in size
Method in brief: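 Cells: HEK293 stably expressing human GnRHR. Steps: overnight (18 h) culture, 1 h calcium dye loading at 37 C, compound addition, kinetic fluorescence read at 480/540 nm. Each compound tested at 15 concentrations in triplicate.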

[4] = biological target: KiSS-1 receptor (Homo sapiens) (UniProt Q969F8); test: Human kisspeptin (KISS1R) small molecule agonists, calcium flux assay in KISS1R-HEK293 cells (AID 1920064; active means well fitted curve in the direction sought with a large enough effect in the repeat runs; an effect the other way counts as inactive or inconclusive)
Method in brief: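 Cells plated and incubated 18 h; dye added, 1 h at 37 C; compounds in DMSO pinned in; signal read at 480/540 nm every second for 3 min. Each compound tested at 15 concentrations in triplicate.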

[5] = G protein-coupled receptor (GPCR) small molecule agonists, calcium flux assay: HEK293 wild type cell line counter screen (AID 1920065)
Method in brief: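 Counter-screen of the Tox21 10K library for non-specific calcium release: dye-loaded cells received compounds in DMSO and were monitored by kinetic fluorescence (480/540 nm, 3 min). Fifteen concentrations, run in triplicate.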

[6] = p53 small molecule agonists, cell-based qHTS assay with human liver microsomes (AID 1963577)
Method in brief: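 Compounds act here after metabolic activation: human liver microsomes and NADPH, both at 0.5 mg/mL final, were co-added to p53RE-bla cells. Incubation ran 16 h at 37 C, followed by LiveBLAzer detection.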

[7] = p53 small molecule agonists, cell-based qHTS assay with rat liver microsomes (AID 1963578)
Method in brief: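 Read-out is beta-lactamase reporter fluorescence (LiveBLAzer, 2 h, room temperature, dark) in p53RE-bla cells treated 16 h at 37 C with compound, rat liver microsomes and NADPH, both 0.5 mg/mL final.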

[8] = p53 small molecule agonists, cell-based qHTS assay with human liver microsomes: qHTS cell viability counter screen (AID 1963579); further: nearly all actives have a fitted effect of over 45% in size
Method in brief: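 Cells carrying the p53 response-element beta-lactamase reporter are treated for 16 h at 37 C with test compounds in the presence of human liver microsomes and NADPH (both 0.5 mg/mL final); ATP-based CellTiter-Glo luminescence then reports viability.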

[9] = p53 small molecule agonists, cell-based qHTS assay with rat liver microsomes: qHTS cell viability counter screen (AID 1963580); further: nearly all actives have a fitted effect of over 45% in size
Method in brief: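 In HCT-116 cells carrying a p53 response element-bla reporter, compounds were metabolically activated in situ by rat liver microsomes with NADPH over 16 h. Cell ATP content then served as the cytotoxicity measure.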

[10] = p53 small molecule agonists, cell-based qHTS assay: qHTS cell viability counter screen (AID 1963581); further: nearly all actives have a fitted effect of over 45% in size
Method in brief: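 Cells: HCT-116 with p53 response element-driven beta-lactamase. Treatment: 16 h, 37 C, compounds in DMSO. Read: CellTiter-Glo luminescence after 30 min RT.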

[11] = p53 small molecule agonists, cell-based qHTS assay (AID 1963582; active means well fitted activation curve with a large enough effect in the signal ratio in the repeat runs, not every such curve was filed as active; the % refers to the signal ratio)
Method in brief: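 Quantitative HTS in p53RE-bla cells: after a 5 h settling period, compounds delivered in DMSO were left on cells for 16 h at 37 C, and reporter induction was measured as fluorescence following 2 h substrate loading.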

[12] = biological target: 5-hydroxytryptamine receptor 2A (Homo sapiens) (UniProt P28223); test: 5-hydroxytryptamine receptor 2A (HTR2A) small molecule antagonists, cell-based qHTS assay (AID 1963586); further: nearly all actives have a fitted effect of over 45% in size
Method in brief: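 Antagonist-mode intracellular calcium assay: DOI (4 nM) added after 5 min compound pre-incubation at room temperature to dye-loaded HTR2A-CHO cells. Fluorescence followed for 3 min, sampled every second.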

[13] = biological target: 5-hydroxytryptamine receptor 2A (Homo sapiens) (UniProt P28223); test: 5-hydroxytryptamine receptor 2A (HTR2A) small molecule agonists, cell-based qHTS assay (AID 1963587); further: nearly all actives have a fitted effect of over 30% in size; further: potency means the concentration at half of the fitted maximal effect
Method in brief: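 HTR2A-CHO cells, plated 18 h at 37 C/5% CO2, dye-loaded 1 h at 37 C; compounds in DMSO added by pin tool (agonist mode). Intracellular calcium flux read as kinetic fluorescence on FDSS over 2 min at 1 s intervals.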

[14] = biological target: Muscarinic acetylcholine receptor M1 (Homo sapiens) (UniProt P11229); test: Cholinergic receptor muscarinic 1 (CHRM1) small molecule antagonists, cell-based qHTS assay (AID 1963588); further: nearly all actives have a fitted effect of over 40% in size
Method in brief: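 CHRM1-CHO calcium-flux assay, antagonist mode. Cells were seeded 18 h, dye-loaded 1 h at 37 C and given compound for 5 min at RT, then acetylcholine was added at 50nM. FDSS fluorescence was read 3 min; 15 concentrations, three runs.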

[15] = biological target: Muscarinic acetylcholine receptor M1 (Homo sapiens) (UniProt P11229); test: Cholinergic receptor muscarinic 1 (CHRM1) small molecule agonists, cell-based qHTS assay (AID 1963589); further: nearly all actives have a fitted effect of over 35% in size
Method in brief: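 Agonist-mode qHTS in CHO cells stably carrying human muscarinic M1. Intracellular calcium is tracked by fluorescence every second after compound transfer; each compound runs at 15 concentrations in three independent runs.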

[16] = cAMP Responsive Elements (CRE) small molecule agonists, cell-based qHTS assay (AID 1963590)
Method in brief: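 Agonist mode qHTS in CRE-bla HEK 293T cells: compounds dosed from DMSO for 3 h at 37 C/5% CO2, followed by LiveBLAzer B/G FRET substrate for 2 h at room temperature.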

[17] = cAMP Responsive Elements (CRE) small molecule antagonists, cell-based qHTS assay (AID 1963591; active means well fitted inhibition curve with a large enough effect in the signal ratio in the repeat runs, not every such curve was filed as active; the % refers to the signal ratio)
Method in brief: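 Antagonist mode: test compounds are co-incubated with the adenylyl cyclase activator NKH477 (0.25 uM final) on CRE-bla HEK293T cells for 3 h at 37 °C, followed by LiveBLAzer substrate loading.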

[18] = biological target: Beta-2 adrenergic receptor (Homo sapiens) (UniProt P07550); test: Adrenergic beta2 receptor (ADRB2) small molecule antagonists, cell-based qHTS assay (AID 1963592); further: series mostly up to about 92 µM; nearly all actives have a fitted effect of over 50% in size
Method in brief: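 Cells (CHO, stable ADRB2 overexpression) incubated 18-20hr at 37C; compounds added from DMSO; agonist mix (1nM isoproterenol, 100uM IBMX, 25uM Ro-20-1724) added; 0.5hr RT; d2-cAMP and anti-cAMP-cryptate added; 1hr RT; 665/615 nm read.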

[19] = biological target: D(2) dopamine receptor (Homo sapiens) (UniProt P14416); test: Dopamine D2 receptor (DRD2) small molecule agonists, cell-based qHTS assay (AID 1963594); further: nearly all actives have a fitted effect of over 35% in size
Method in brief: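 HEK293 cells stably expressing DRD2 were cultured 24 h at 37 C, then given Ro20-1724 (0.1 mM final) and compounds for 10 min at room temperature. NKH477 (200nM) was then added for 30 min. cAMP was read by HTRF.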

[20] = biological target: D(2) dopamine receptor (Homo sapiens) (UniProt P14416); test: Dopamine D2 receptor (DRD2) small molecule antagonists, cell-based qHTS assay (AID 1963595; active means well fitted inhibition curve with a large enough effect in the signal ratio in the repeat runs, with a control signal flat; the % refers to the signal ratio)
Method in brief: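 HEK293 cells stably expressing DRD2 were preincubated with 0.1 mM Ro20-1724, then with compound for 10 min at room temperature. Cells were stimulated with 200 nM NKH477 plus 12 nM quinpirole for 30 min, and cAMP was read by HTRF.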

Sequence of Muscarinic acetylcholine receptor M1 (Homo sapiens) (P11229 whole entry, looked up): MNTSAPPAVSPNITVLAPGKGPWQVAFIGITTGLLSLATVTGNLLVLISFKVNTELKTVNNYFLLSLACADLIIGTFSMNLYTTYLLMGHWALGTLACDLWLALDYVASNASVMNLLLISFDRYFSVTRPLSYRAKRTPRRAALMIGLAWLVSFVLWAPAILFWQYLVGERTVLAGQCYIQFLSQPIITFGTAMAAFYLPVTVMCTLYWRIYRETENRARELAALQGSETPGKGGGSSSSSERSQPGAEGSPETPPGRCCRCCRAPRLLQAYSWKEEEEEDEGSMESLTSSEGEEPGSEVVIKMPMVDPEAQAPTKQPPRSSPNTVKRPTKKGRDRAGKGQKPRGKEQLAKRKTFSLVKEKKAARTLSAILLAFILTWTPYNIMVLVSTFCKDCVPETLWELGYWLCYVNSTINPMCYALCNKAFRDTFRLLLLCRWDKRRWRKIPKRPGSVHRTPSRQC
Sequence of Beta-2 adrenergic receptor (Homo sapiens) (P07550 whole entry, looked up): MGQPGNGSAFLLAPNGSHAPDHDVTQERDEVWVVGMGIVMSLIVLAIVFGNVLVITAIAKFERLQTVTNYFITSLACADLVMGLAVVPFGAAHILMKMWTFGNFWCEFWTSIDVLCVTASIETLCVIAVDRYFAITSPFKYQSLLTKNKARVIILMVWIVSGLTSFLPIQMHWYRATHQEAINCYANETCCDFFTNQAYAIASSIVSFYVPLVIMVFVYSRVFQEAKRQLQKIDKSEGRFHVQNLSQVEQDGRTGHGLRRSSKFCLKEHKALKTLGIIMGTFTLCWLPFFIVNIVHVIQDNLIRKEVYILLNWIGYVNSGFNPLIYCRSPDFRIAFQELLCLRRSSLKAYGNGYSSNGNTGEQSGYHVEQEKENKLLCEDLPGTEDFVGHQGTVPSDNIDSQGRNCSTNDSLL
Sequence of KiSS-1 receptor (Homo sapiens) (Q969F8 whole entry, looked up): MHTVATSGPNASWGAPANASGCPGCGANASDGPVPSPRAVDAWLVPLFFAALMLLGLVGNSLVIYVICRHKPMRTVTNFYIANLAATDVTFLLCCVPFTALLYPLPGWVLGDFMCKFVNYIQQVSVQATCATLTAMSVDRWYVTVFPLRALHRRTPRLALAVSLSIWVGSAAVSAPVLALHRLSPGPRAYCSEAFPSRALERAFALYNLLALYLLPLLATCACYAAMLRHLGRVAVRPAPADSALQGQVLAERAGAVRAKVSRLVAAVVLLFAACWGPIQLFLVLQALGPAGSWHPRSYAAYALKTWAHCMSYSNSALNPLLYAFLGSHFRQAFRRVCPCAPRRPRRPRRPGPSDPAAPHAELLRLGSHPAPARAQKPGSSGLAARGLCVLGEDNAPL
Sequence of 5-hydroxytryptamine receptor 2A (Homo sapiens) (P28223 whole entry, looked up): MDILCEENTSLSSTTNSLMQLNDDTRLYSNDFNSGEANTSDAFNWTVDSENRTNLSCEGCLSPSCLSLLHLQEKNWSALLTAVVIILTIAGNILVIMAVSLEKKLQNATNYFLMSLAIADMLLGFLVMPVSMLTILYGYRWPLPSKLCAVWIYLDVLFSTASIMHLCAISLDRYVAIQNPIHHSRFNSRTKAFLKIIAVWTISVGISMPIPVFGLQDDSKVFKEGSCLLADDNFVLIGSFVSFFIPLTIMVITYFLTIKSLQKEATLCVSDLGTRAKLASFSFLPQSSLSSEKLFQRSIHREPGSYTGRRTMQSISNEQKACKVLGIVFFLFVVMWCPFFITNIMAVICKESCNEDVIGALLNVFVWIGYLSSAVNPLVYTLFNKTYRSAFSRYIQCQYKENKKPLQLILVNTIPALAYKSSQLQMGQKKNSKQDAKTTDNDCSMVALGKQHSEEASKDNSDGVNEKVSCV
Sequence of Gonadotropin-releasing hormone receptor (Homo sapiens) (P30968 whole entry, looked up): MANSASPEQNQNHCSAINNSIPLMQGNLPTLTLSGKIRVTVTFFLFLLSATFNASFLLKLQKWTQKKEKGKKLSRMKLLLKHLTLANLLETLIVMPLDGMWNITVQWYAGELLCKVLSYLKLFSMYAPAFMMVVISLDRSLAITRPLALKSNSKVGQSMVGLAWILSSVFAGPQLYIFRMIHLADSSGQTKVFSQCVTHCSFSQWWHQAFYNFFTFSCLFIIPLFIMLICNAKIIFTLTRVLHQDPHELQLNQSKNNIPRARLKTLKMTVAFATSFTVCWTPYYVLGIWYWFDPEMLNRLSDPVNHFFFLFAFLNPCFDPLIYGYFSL
Sequence of D(2) dopamine receptor (Homo sapiens) (P14416 whole entry, looked up): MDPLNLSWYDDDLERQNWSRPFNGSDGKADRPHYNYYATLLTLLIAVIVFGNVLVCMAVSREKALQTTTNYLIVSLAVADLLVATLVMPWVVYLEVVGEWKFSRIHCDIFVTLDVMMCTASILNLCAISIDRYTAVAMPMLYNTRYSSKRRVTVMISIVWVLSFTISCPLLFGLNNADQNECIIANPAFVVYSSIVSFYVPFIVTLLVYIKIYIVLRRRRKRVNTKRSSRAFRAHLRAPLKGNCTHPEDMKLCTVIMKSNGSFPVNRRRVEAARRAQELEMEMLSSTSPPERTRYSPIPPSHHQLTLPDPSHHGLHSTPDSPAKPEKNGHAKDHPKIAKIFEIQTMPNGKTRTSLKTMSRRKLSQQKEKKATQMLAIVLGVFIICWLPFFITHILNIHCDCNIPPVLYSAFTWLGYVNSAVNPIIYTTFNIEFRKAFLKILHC

Structure (SMILES)	Potency [1]	Potency [2]	Potency [3]	outcome [4]	outcome [5]	Potency [6]	Potency [7]	Potency [8]	Potency [9]	Potency [10]	Potency [11]	Potency [12]	Potency [13]	Potency [14]	Potency [15]	Potency [16]	Potency [17]	Potency [18]	Potency [19]	Potency [20]
O=c1[nH]cnc2nc[nH]c12	inactive	inactive	inactive	inactive	inactive	inactive	inactive	inactive	inactive	inactive	inactive	inactive	inactive	inactive	inactive	inactive	inactive	inactive	inactive	inactive
CC(C)C(=O)OCc1ccccc1	inactive	inactive	inactive	inactive	inactive	inactive	inactive	inactive	inactive	inactive	inactive	inactive	inactive	inactive	inactive	inactive	inactive	inactive	inactive	inactive
COC(=O)c1cccc(Cl)c1	inactive	inactive	inactive	inactive	inactive	inactive	inactive	inactive	inactive	inactive	inactive	inactive	21.6 µM (active)	inactive	inactive	inactive	inactive	inactive	–	inactive
C=CC(C)(CCC=C(C)C)OC(=O)C(C)C (centres undefined)	inactive	inactive	inactive	inactive	inactive	inactive	inactive	inactive	inactive	inactive	inactive	inactive	inactive	inactive	inactive	inactive	inactive	inactive	inactive	inactive
C=CCCCC	inactive	inactive	inactive	inactive	inactive	inactive	inactive	inactive	inactive	inactive	inactive	inactive	inactive	inactive	inactive	inactive	inactive	inactive	inactive	inactive
CCCCOC(=O)/C=C\C(=O)OCCCC	inactive	25.2 µM (active)	inactive	inactive	inactive	inactive	inactive	inactive	inactive	inactive	inactive	inactive	inactive	inactive	inactive	inactive	inactive	inactive	inactive	inactive
CCCCCCCCCCCCSC	inactive	inactive	inactive	inactive	inactive	inactive	inactive	inactive	inactive	inactive	inactive	inactive	inactive	inactive	inactive	inactive	inactive	inactive	inactive	inactive
